Experimental data as given in PubChem BioAssay (EPA / NIEHS).
Inconclusive results are not listed. Calls of active or inactive are those of the source. The calls were made as follows, unless noted: active = hit-call score of the fitted dose curve at least 0.9, where 1 is the maximum; inactive = score below 0.9.

Experiments:
[1] = CCTE_Mundy_HCI_Cortical_NOG_NeuriteCount: CCTE's Neurite Outgrowth Assay in rat cortical cells for Neurite Count, Mundy Lab (AID 2284212);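 also: cells fixed about two days after chemical exposure began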
Outline: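 Rat cortical primary cells; compound added 2 h post-plating, 1/10 dilution of working solution. Anti-betaIII-tubulin/AF488 ICC; ArrayScan neurite count vs DMSO.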

[2] = CCTE_Mundy_HCI_Cortical_NOG_NeuriteLength: CCTE's Neurite Outgrowth Assay in rat cortical cells for Neurite Length, Mundy Lab (AID 2284213)
Outline: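 First, rat primary cortical cells were plated and, 2 h later, given test chemical as a 1/10 dilution. Finally, βIII-tubulin immunostaining enabled automated imaging of neurite length.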

[3] = CCTE_Mundy_HCI_Cortical_Synap_Neur_Matur_NeuriteLength: CCTE's Synaptogenesis and Neurite Maturation Assay in rat cortical cells for Neurite Length, Mundy Lab (AID 2284214)
Outline: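 DMSO-normalised neurite length, from high-content imaging of anti-MAP2-stained rat cortical cells fixed at DIV 12. Glia were suppressed with AraC (DIV 5) before chemical exposure from DIV 7.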

[4] = CCTE_Mundy_HCI_Cortical_Synap_Neur_Matur_NeuriteSpotCountPerNeuron: CCTE's Synaptogenesis and Neurite Maturation Assay in rat cortical cells for Neurite Spot Count per Neuron Count, Mundy Lab (AID 2284215)
Outline: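 Rat primary cortical cultures given AraC at DIV 5, dosed from DIV 7 to DIV 12 with media change. Fixed, stained for MAP2, synaptophysin and Hoechst; neurite-associated synaptophysin puncta per neuron quantified by high-content imaging versus DMSO.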

[5] = CCTE_Mundy_HCI_Cortical_Synap_Neur_Matur_SynapseCount: CCTE's Synaptogenesis and Neurite Maturation Assay in rat cortical cells for Synapse Count, Mundy Lab (AID 2284218)
Outline: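 Endpoint: synapses/neuron by HCI (synaptophysin puncta on MAP2-labelled neurites, Hoechst nuclei). Rat primary cortical cells, AraC DIV 5, dosed DIV 7, fixed DIV 12; DMSO negative control.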

[6] = CCTE_Mundy_HCI_hN2_NOG_NeuriteCount: CCTE's Neurite Outgrowth Assay in human hN2 cells for Neurite Count, Mundy Lab (AID 2284219; active = hit-call score of the fitted dose curve at least 0.9, where 1 is the maximum)
Outline: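 In this morphology assay, hNP1-derived neurons received test chemical 2 h post-plating and were fixed two days later in warm paraformaldehyde/sucrose containing Hoechst 33342. Neurites, labelled by rabbit anti-βIII-tubulin (1:800) and Alexa Fluor-488 (1:500), were counted automatically.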

[7] = CCTE_Mundy_HCI_hN2_NOG_NeuriteLength: CCTE's Neurite Outgrowth Assay in human hN2 cells for Neurite Length, Mundy Lab (AID 2284220; active = hit-call score of the fitted dose curve at least 0.9, where 1 is the maximum)
Outline: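 Read-out is neurite length from high-content imaging of βIII-tubulin/Alexa Fluor-488-labelled neurons, referenced to DMSO controls.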

[8] = CCTE_Mundy_HCI_hN2_NOG_NeuronCount: CCTE's Neurite Outgrowth Assay in human hN2 cells for Neuron Count, Mundy Lab (AID 2284221; active = hit-call score of the fitted dose curve at least 0.9, where 1 is the maximum)
Outline: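 Read-out is the number of betaIII-tubulin-positive neurons imaged by automated high-content analysis, with DMSO as negative control.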

[9] = CCTE_Mundy_HCI_Cortical_Synap_Neur_Matur_NeuriteCount: CCTE's Synaptogenesis and Neurite Maturation Assay in rat cortical cells for Neurite Count, Mundy Lab (AID 2284222);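 also: exposure from day 7 to day 12 in vitro with readout at day 12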
Outline: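 Chemical exposure runs DIV 7–12 in rat cortical cultures, glia suppressed by AraC at DIV 5; measurement is at DIV 12. Imaging-derived neurite counts are fitted against DMSO baseline.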

[10] = CCTE_Mundy_HCI_Cortical_NOG_BPCount: CCTE's Neurite Outgrowth Assay in rat cortical cells for Branch Point Count, Mundy Lab (AID 2284237)
Outline: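 Measured 50.33 h after dosing, this morphology endpoint uses rat primary cortical cultures labelled for betaIII-tubulin. Branch points are quantified by high-content imaging, with DMSO as negative control and baseline.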

[11] = CCTE_Mundy_HCI_hNP1_Casp3_7: CCTE's Caspase-Glo 3/7 Assay in human neuroprogenitor cells for Apoptosis, Mundy Lab (AID 2284240)
Outline: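 Luminescent caspase-3/7 readout, 26.5 h post-dose, in human neural progenitor cells from WA09 embryonic stem cells. Cells grew 40–44 h at 37 °C, 5% CO2 before chemical addition. Activity analysed as signal increase over DMSO baseline.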

[12] = CCTE_Mundy_HCI_hNP1_CellTiter: CCTE's Cell Titer-Glo 2 Assay in human neuroprogenitor cells for Viability, Mundy Lab (AID 2284241; active = hit-call score of the fitted dose curve at least 0.9, where 1 is the maximum)
Outline: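 Viability read as luminescent ATP content (CellTiter-Glo, 30 min room temperature) twenty-four hours after dosing, relative to DMSO. Cells: WA09-derived hNP1 neuroprogenitors on poly-L-ornithine/laminin, plated 40 to 44 hours before chemical.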

[13] = CCTE_Mundy_HCI_Cortical_Synap_Neur_Matur_NeuronCount: CCTE's Synaptogenesis and Neurite Maturation Assay in rat cortical cells for Neuron Count, Mundy Lab (AID 2284242; active = hit-call score of the fitted dose curve at least 0.9, where 1 is the maximum)
Outline: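 Measured at DIV 12: fluorescently labelled neurons (Hoechst nuclei, MAP2) in rat primary cortical cultures, counted by high-content imaging. AraC suppressed glia from DIV 5; DMSO served as negative control.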

[14] = IUF_NPC2c_oligodendrocyte_migration_120hr: Leibniz Research Institute for Environmental Medicine (IUF) 120-hour Neural Progenitor Cell Migration Assay for Oligodendrocyte Migration (NPC2c) (AID 2284297);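 also: O4-positive oligodendrocyte migration distance divided by radial glia migration distance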
Outline: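 Human fetal neural progenitor spheres (0.3 mm) are plated on poly-D-lysine/laminin in N2 differentiation medium and exposed for 120 h, with half-medium renewal at day 3. Oligodendrocyte (O4+) migration distance comes from ICC imaging, normalised to radial glia migration.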

[15] = IUF_NPC2a_radial_glia_migration_120hr: Leibniz Research Institute for Environmental Medicine (IUF) 120-hour Neural Progenitor Cell Migration Assay for Radial Glia Migration (NPC2a) (AID 2284298)
Outline: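 Human fetal-cortex neural progenitor spheres (0.3 mm) plated on poly-D-lysine/laminin in N2 differentiation medium, exposed 120 h at 37C with half-medium renewal at day 3. Radial glia migration distance (um) measured from Hoechst-stained nuclei images; DMSO baseline.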

[16] = IUF_NPC2a_radial_glia_migration_72hr: Leibniz Research Institute for Environmental Medicine (IUF) 72-hour Neural Progenitor Cell Migration Assay for Radial Glia Migration (NPC2a) (AID 2284299)
Outline: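 Spheres of human primary neural progenitors migrate on poly-D-lysine/laminin under compound exposure at 37C, 5% CO2. The 72 h radial glia migration distance comes from brightfield images, measured manually.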

[17] = IUF_NPC2b_neuronal_migration_120hr: Leibniz Research Institute for Environmental Medicine (IUF) 120-hour Neural Progenitor Cell Migration Assay for Neuron Migration (NPC2b) (AID 2284300)
Outline: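 0.3 mm hNPC spheres on poly-D-lysine/laminin in N2 differentiation medium exposed 120 h, half-medium refresh day 3; 7 concentrations, DMSO max 0.1%. Neuron (TUBB3) distance from sphere core by ICC imaging, normalised to radial glia migration.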

[18] = IUF_NPC3_neuronal_differentiation_120hr: Leibniz Research Institute for Environmental Medicine (IUF) 120-hour Neuronal Differentiation Assay (NPC3) (AID 2284301)
Outline: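 hNPC spheres, PDL/laminin, DMEM/F12 3:1 + 1% N2, 37C, 5% CO2; 7 concentrations + solvent control, 5 d exposure, half-change day 3. Fix 120 h; TUBB3/Hoechst ICC, CNN neuron calling; % neurons vs nuclei, DMSO-normalized.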

[19] = IUF_NPC4_neurite_length_120hr: Leibniz Research Institute for Environmental Medicine (IUF) 120-hour Neuronal Morphology Assay for Neurite Length (NPC4) (AID 2284302)
Outline: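 hNPC spheres (0.3 mm, fetal brain GW 16-19) on PDL/laminin, DMEM:F12 3:1 + 1% N2, 37C 5% CO2; 7 concs + solvent control, day 0-5, half medium change d3; fix 120 h, TUBB3 ICC, mean neurite length um vs DMSO.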

[20] = IUF_NPC5_oligodendrocyte_differentiation_120hr: Leibniz Research Institute for Environmental Medicine (IUF) 120-hour Oligodendrocyte Differentiation Assay (NPC5) (AID 2284304; active = hit-call score of the fitted dose curve at least 0.9, where 1 is the maximum;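 also: primary human fetal neural progenitor spheres plated to migrate and differentiate; share of O4-positive cells among Hoechst nuclei found by CNN image analysis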)
Outline: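 Human fetal neural progenitor spheres (0.3 mm) plated on poly-D-lysine/laminin in N2 differentiation medium and exposed for 120 h at 7 concentrations, with half-medium renewal at day 3. O4-positive cells identified by CNN, expressed as percent of Hoechst nuclei.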

[21] = IUF_NPC2-5_cytotoxicity_72hr: Cytotoxicity Assessment at 72 hours in the Leibniz Research Institute for Environmental Medicine (IUF) Neural Progenitor Cell Migration and Differentiation Assay for Cytotoxicity (NPC2-5) (AID 2284306; active = hit-call score of the fitted dose curve at least 0.9, where 1 is the maximum;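 also: LDH release into supernatant measured by resorufin fluorescence marking membrane damage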)
Outline: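 hNPC spheres (0.3 mm), PDL/laminin, DMEM/F12 3:1 + 1% N2; cpd from d0, 7 concs + SC, DMSO max 0.1%; half-medium refresh d3. Readout: supernatant LDH via resorufin fluorescence (RFU), 72 h; gain-of-signal fit.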

[22] = IUF_NPC2-5_cytotoxicity_120hr: Cytotoxicity Assessment at 120 hours in the Leibniz Research Institute for Environmental Medicine (IUF) Neural Progenitor Cell Migration and Differentiation Assay (NPC2-5) (AID 2284307; active = hit-call score of the fitted dose curve at least 0.9, where 1 is the maximum)
Outline: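 Human fetal (GW 16-19) neural progenitor spheres (0.3 mm) plated on poly-D-lysine/laminin in N2 differentiation medium, exposed 120 h with half-medium renewal at day 3; 7 concentrations plus solvent control, DMSO ≤0.1%. LDH release in supernatant read by resorufin fluorescence.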

[23] = IUF_NPC2-5_cell_number_120hr: Cell Number Assessment at 120 hours in the Leibniz Research Institute for Environmental Medicine (IUF) Neural Progenitor Cell Migration and Differentiation Assay (NPC2-5) (AID 2284308);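 also: count of Hoechst-stained nuclei in migration zone around plated human neural progenitor spheres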
Outline: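 Human fetal neural progenitor spheres (0.3 mm) plated on poly-D-lysine/laminin in N2 differentiation medium, exposed five days across 7 concentrations with half-medium refresh at day 3. Hoechst-positive nuclei counted in migration area at 120 h, relative to DMSO.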

[24] = IUF_NPC2-5_viability_120hr: Viability Assessment at 120 hours in the Leibniz Research Institute for Environmental Medicine (IUF) Neural Progenitor Cell Migration and Differentiation Assay (NPC2-5) (AID 2284312)
Outline: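 Human fetal neural progenitor spheres (0.3 mm) plated on poly-D-lysine/laminin in N2 differentiation medium, exposed 120 h with half-medium refresh at day 3. Viability by alamar blue resazurin fluorescence; 7 concentrations, DMSO max 0.1%.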

[25] = IUF_NPC1_cytotoxicity_72hr: Cytotoxicity Assessment at 72 hours in the Leibniz Research Institute for Environmental Medicine (IUF) Neural Progenitor Cell Proliferation Assay (NPC1) (AID 2284332; active = hit-call score of the fitted dose curve at least 0.9, where 1 is the maximum;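 also: rising LDH signal means more cytotoxicity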)
Outline: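 Readout is fluorescence from LDH-dependent resazurin conversion, sampled from culture medium after compound contact lasting 72 h. Each well holds one 0.25-0.35 mm human progenitor sphere kept at 37C, 5% CO2 with EGF and FGF.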

Measured: outcome

C[C@H](CS)C(=O)N1CCC[C@H]1C(=O)O
inactive: all assays above
